Bioassay records as filed in PubChem.
Sampled rows, rich in hits. Any-hit rate of the full collection: about 12%.
Sm TGR block = qHTS Assay for the Inhibitors of Schistosoma Mansoni Peroxiredoxins. 3% of 360,000 active. Potency, µM (doses to about 114 µM), for the others: top-dose activity change, negative = inhibition, most hits filed as inhibitors. AID 485364, 2010. purified TGR, DTNB reduction, TNB absorbance 405 nm; active means well fitted inhibition curve with a large enough effect; inconclusive means small, poorly fitted or top-dose-only effect; inactive means no such curve, though single readings can be large or run the other way; further: potency means the concentration at half of the fitted maximal effect; on the % scale 0 is the no-effect control and ±100 the full control effect; nearly all actives have a fitted effect of over 60% in size
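Kinetic colorimetric format: TGR-catalysed, NADPH-driven DTNB reduction monitored via TNB absorbance. Enzyme dispensed at 20 nM; compound exposure 15 min at room temperature before reaction start.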
Shiga inhibitor = A qHTS for Small Molecule Inhibitors of Shiga Toxin. Vero cells, Shiga toxin protein synthesis inhibition reporter. inhibition, % at 38.7 µM. 9.2% of 290,000 active. AID 2315, 2010; in the data active means inhibition mostly above about 28%, no sharp cut-off; inactive means mostly below about 43%; further: 0% is about no effect
CHX counter = Cycloheximide Counterscreen for Small Molecule Inhibitors of Shiga Toxin; cell reporter, cycloheximide protein synthesis inhibition counterscreen; max response, %; 12% of 300,000 active; in the data active means max response mostly above about 13%, no sharp cut-off; inactive means mostly below about 14%; further: read at 38.3 µM for the half of the compounds with a filed dose; 0% is about no effect
FMDV antiviral = High Throughput Screening for Foot and Mouth Disease Virus Antivirals; AID 1159524, 2015; FMDV antiviral cell-based qHTS; Potency, µM (highest dose often 57.9 µM), for the others: top-dose activity change, negative = inhibition, usual class: inhibitors; 1.2% of 410,000 active; calls by dose curve; tested in HEK293T cells; further: read-out not given here; potency means the concentration at half of the fitted maximal effect; on the % scale 0 is the no-effect control and ±100 the full control effect; nearly all actives have a fitted effect of over 45% in size
* = called active by the depositor; ? = inconclusive; nt = not tested or not shown; + = active, no number.

SMILES	Sm TGR block	Shiga inhibitor	CHX counter	FMDV antiviral
CC(C)CCNC(=O)CN1C(=O)COc2ccc(S(=O)(=O)N3CCOCC3)cc21	1%	nt	nt	?
Cc1ccc2cc(CCl)c(Cl)nc2c1	25µM*	-7	-2	?
CC1CCN(C(=O)CSc2ccc(-c3ccccc3)nn2)CC1	20µM*	4	11	-5%
Cc1ccccc1CNC(=O)Nc1ccc2c(c1)N(C)C(=O)c1ccccc1S2	-4%	nt	nt	?
CCOc1ccc(C(=O)CN2CCN(S(=O)(=O)c3ccc(Cl)cc3)CC2)cc1	32µM*	7	-1	-29%
CCOc1cccc(C=Nc2cc(C)cc(C)c2O)c1O	4µM*	22	9	2%
COc1cccc(N2CC(NC(=O)/C=C\c3ccc4c(c3)OCO4)CC2=O)c1 (stereo not given)	14%	nt	nt	-24%
Cc1ccc(C(=O)n2nc(C)c(S(=O)(=O)N3CCOCC3)c2C)cc1C	-13%	nt	nt	-15%
Cc1ccc(C(=O)Nc2c(-c3ccccc3)nc3ccccn23)cc1C	-2%	nt	nt	2%
CC(=NC1CC1)c1c(-c2ccccc2)[nH]n(-c2nc3ccccc3s2)c1=O	-17%	36	23	-10%
Cc1ccc(SCc2nn(C)c(Cl)c2C=O)cc1	3%	57*	42*	55%
Cc1ccc(-c2nn(-c3ccccc3)cc2CN(Cc2ccccc2)C(=O)c2ccco2)o1	0%	-3	-1	28µM*
Cc1cccc(NCc2ccc(O)c3ncccc23)c1	0.1µM*	-7	6	-21%
CC1(C)CC(=O)C(C(c2ccco2)C2C(=O)CC(C)(C)CC2=O)C(=O)C1	?	-9	9	4%
Cc1cc(Cl)ccc1OCC(=O)Nc1ccccc1CO	5%	50*	25*	17%
O=C(COC(=O)c1ccccc1)NCCC1=CCCCC1	-3%	13	14*	25%
CN(CC(=O)Nc1ccc(N2CCOCC2)cc1)Cc1c(O)ccc2ccccc12	0.4µM*	11	4	-15%
CCCc1nnc(NC(=O)C2CCCO2)s1 (stereo not given)	-3%	52	25*	52%
Cc1cc(/C=C(/C#N)C(=O)Nc2ccccc2)c(C)n1-c1cccnc1	-25%	51	43*	-28%
Cc1ccccc1N=Nc1ccc(O)c2ncccc12	-2%	2	-3	0%
CCCC(=O)Nc1nc(C(=O)OCC)cs1	-20%	32	18*	nt
c1ccc(N2OCC3Cn4c(nc5ccccc54)C32)cc1 (stereo not given)	?	42*	27*	45%
O=C(Cn1nnc(-c2ccc3c(c2)OCO3)n1)N1CCOCC1	7%	83	13	2%
COc1cccc(NC(=S)N2CCC(Cc3ccccc3)CC2)c1	0%	9	20	?
O=C1C(C=NCc2ccccn2)=C(O)c2ccccc21	3%	136*	59*	nt
SMILES	Sm TGR block	Shiga inhibitor	CHX counter	FMDV antiviral
COc1ccc(C2CC(=O)c3c(O)cc(O)cc3O2)cc1O (stereo not given)	nt	nt	nt	54%
COc1cc2c(cc1OC)C(COc1ccccc1OC)N(C(=O)CC(C)C)CC2 (stereo not given)	-5%	nt	nt	-3%
Oc1c(C(Nc2ccccn2)c2ccccn2)ccc2cccnc12 (stereo not given)	22µM*	-13	-4	-20%
CC1CCc2c(sc3ncnc(SCC(=O)N4CCN(C(=O)c5ccco5)CC4)c23)C1 (stereo not given)	-6%	2	-3	nt
Cc1cc(C(=O)Nc2sc3c(c2C#N)CCCCC3)cs1	-13%	60*	29*	19%
CC1CCc2nc3ncn(CC(=O)Nc4cccc(C#N)c4)c(=O)c3cc2C1 (stereo not given)	-4%	nt	nt	14%
CCOc1ccc(-c2nnc(SCC(=O)N3CCOCC3)o2)cc1	4%	69*	24*	25%
CCOC(=O)c1[nH]c2c(c1Cc1ccccc1)C(=O)CC(c1ccc(C(C)(C)C)cc1)C2 (stereo not given)	-1%	nt	nt	0%
CCOC(=O)c1c(-c2ccccc2)csc1NC(=O)c1nc(S(=O)(=O)CC)ncc1Cl	2µM*	nt	nt	14µM*
Cn1nc(-c2ccccc2)c(CO)c1Oc1ccc(F)cc1	-3%	21	18*	-23%
Clc1ccccc1-c1nccc(NCc2cccs2)n1	nt	nt	nt	15%
Cc1nn(-c2ccc(F)cc2)c(-n2cccc2)c1C(=O)N1CCN(c2ccc(F)cc2)CC1	1%	nt	nt	?
COc1ccc(C(=O)Nc2cc3c(oc2=O)CCCC3=O)cc1	-12%	42	25*	18%
COc1ccc(/C=C2/C(=O)NC(=O)N(c3ccccc3)C2=O)cc1CN1C(=O)c2ccccc2C1=O	?	-7	-3	-22%
C=C(C)C(=O)Oc1ccc(N2C(=O)CCC2=O)cc1	-29%	18	17*	-4%
O=C(CCn1cccn1)Nc1ccc(Br)cc1F	-2%	nt	nt	13%
COc1ccc(C)c2sc(NC(=O)C3CC3)nc12	-8%	7	8	8%
Cc1ccc(N2CN=C(c3ccccc3)NC2=S)cc1	-6%	98*	63*	nt
COc1ccc(C2=Nn3c(nnc3-c3ccccc3O)SC2)c(OC)c1	nt	33	10	nt
COc1ccc(C(=O)CC(=O)C(=O)Nc2ccccc2OC)cc1	-19%	27	7	-8%
O=C(Nc1ccc2c(c1)OCCO2)N1CCN(Cc2ccccc2)CC1	16%	61*	38*	41%
c1ccc(Cn2c(NCc3ccccn3)nc3ccccc32)cc1	7%	3	-2	-15%
O=C(O)CCCNC(=O)/C(=C\C=C\c1ccccc1)NC(=O)c1ccccc1Cl	40µM*	-8	-2	6%
O=C(c1noc2c1CCc1ccccc1-2)N1CCCc2ccccc21	14%	19	21*	13%
COc1ccc(-c2cccc3c2OC(CNC(=O)c2ccc4c(c2)OCO4)C3)nn1 (stereo not given)	nt	nt	nt	31%
SMILES	Sm TGR block	Shiga inhibitor	CHX counter	FMDV antiviral
Fc1ccccc1/C=C/c1ccc2ccccc2n1	-13%	72*	51	10µM*
S=C1NC2(CCCC2)Nc2ccccc21	0%	103*	38*	-2%
CC(C)CC(=O)Nc1ccc(-c2cn3ccsc3n2)cc1	-21%	33*	19*	-24%
CC(=O)N1CCc2c(sc3c2c(=O)n(CCc2ccccc2)c(=O)n3Cc2cccc(C)c2)C1	13%	nt	nt	?
COc1ccc(-c2nc(C3CCCCC3)no2)cc1OC	10%	163*	53*	71%
COc1ccc(-c2nnc(N3CCCCC3)c3ccccc23)cc1	-10%	-16	-1	?
C=CCN(C(=O)CCc1ccccc1OC)c1nc(-c2ccc(S(C)(=O)=O)cc2)cs1	-13%	63*	39*	8%
Cc1ccc(Cl)cc1N1CCN(S(=O)(=O)c2ccc3c(c2)NC(=O)C(C)C(=O)N3)CC1 (stereo not given)	79µM*	-7	-5	?
CCOC(=O)c1ccc(NC(=O)c2nc(S(=O)(=O)Cc3ccccc3)ncc2Cl)cc1	8.9µM*	8	14	35µM*
CC(=O)c1sc(N/N=C\c2ccc(Br)cc2)nc1C	-5%	+	72*	19%
